Data reported in PubChem BioAssay (Tox21).
Inconclusive results are not listed. The source made the active and inactive calls. Calls follow the shape of the dose curve; as a rule, active = well fitted activation curve with a large enough effect in the repeat runs; inconclusive = weak or mixed curves; inactive = flat fitted curve, though single readings scatter.

Assay: Caspase-3/7 induction in HepG2 cells by small molecules, qHTS assay (AID 1346978); also: nearly all actives have a fitted effect of over 15% in size
Settings: HepG2 caspase-3/7 activation, Caspase-Glo luminescence, 17 h; series mostly up to 92.4 µM; caspase activation: at the top concentration
From the text: National Center for Advancing Translational Sciences [NCATS] NIH Chemical Genomics Center [NCGC] U.S. Environmental Protection Agency [EPA] National Institutes of Environmental Health Sciences [NIEHS] National Toxicology Program [NTP] Assay overview: Apoptosis is a process of programmed cell death and plays a central role in the development of multicellular organisms. It is a highly regulated process and induces cell death by activating caspases, which are the members of cysteine aspartic acid-specific protease (caspase) family. Caspases involved in apoptosis are classified by their mechanism of action as initiator caspases (caspase-2, -8, -9 and -10) and executioner caspases (caspase-3, -6, and -7). Inhibition of apoptosis results in number of cancers, autoimmune diseases, inflammatory diseases and viral infection. To identify small molecule compounds that induce apoptosis, a homogeneous, luminescent Caspase-Glo 3/7 assay was used. Wild type HepG2 cells were used to screen Tox21 libraries for identifying caspase-3/7 activity inducers.
Assay Protocol Summary: HepG2 cells were dispensed at 2,000 per well in 5uL of culture medium into white solid bottom 1536-well plates (Corning Life Sciences, Corning, NY) using a Multidrop Combi (Thermo Scientific, Waltham, MA) dispenser. The assay plates were incubated at 37 C and 5% CO2 for 5hr, and then 23nL of compounds dissolved in DMSO and positive control were transferred using a Pintool station (Wako, San Diego, CA). The assay plates were incubated at 37C and 5% CO2 for 17hr. For caspase-3/7 activity read, 4uL of Caspase-Glo 3/7 reagent (Promega Corporation, Madison, WI) was added to each well of the assay plates using Flying Reagent Dispenser (FRD, Aurora Discovery, San Diego, CA) and incubated the assay plates at room temperature for 30min. The luminescence signal was quantified using a ViewLux plate reader (Perkin Elmer, Shelton, CT).
% is scaled to controls: 0 for no effect and ±100 for the full control effect; potency is read from the fitted curve at half-maximal effect.

SMILES | caspase activation | Potency
Cc1onc(-c2c(Cl)cccc2Cl)c1C(=O)N[C@@H]1C(=O)N2[C@@H]1SC(C)(C)[C@@H]2C(=O)O | -0.112% [at 42.5 µM] (inactive) | –
CCCCCCOC(=O)c1ccc(O)cc1 | – | inactive
Nc1nc2ccccc2n1Cc1ccc(F)cc1 | -0.42% [at 42.5 µM] (inactive) | –
Nc1c(Cl)cc(Cl)cc1Cl | 1.35% (inactive) | –
O=C1c2c(O)ccc(Nc3ccc(CCO)cc3)c2C(=O)c2c([N+](=O)[O-])ccc(O)c21 | -11.5% (inactive) | –
O=C(c1ccc(F)cc1)C1CCN(CCn2c(=O)[nH]c3ccccc3c2=O)CC1 | 1.06% [at 42.5 µM] (inactive) | –
O=C(NOCC1CC1)c1ccc(F)c(F)c1Nc1ccc(I)cc1Cl | 0.318% [at 42.5 µM] (inactive) | –
Nc1ccccc1O | -5.94% (inactive) | –
O=C(Nc1cccc(C(F)(F)F)c1)c1cc(Br)cc(Br)c1O | -12.7% (inactive) | –
O=C1C=CC(=O)N1 | -21.6% (inactive) | –
O=Cc1cc(O)ccc1Br | -9.77% (inactive) | –
O=C(OCC(COC(=O)c1ccccc1)(COC(=O)c1ccccc1)COC(=O)c1ccccc1)c1ccccc1 | -0.878% (inactive) | –
COc1cc(/C=C/C(=O)O[C@H]2CC[C@]34C[C@]35CC[C@]3(C)[C@@H]([C@H](C)CCC=C(C)C)CC[C@@]3(C)[C@@H]5CC[C@H]4C2(C)C)ccc1O | – | 15 µM (active)
Cc1cccc(CN2CCN(C(c3ccccc3)c3ccc(Cl)cc3)CC2)c1 (stereo not given) | 0.0773% [at 42.5 µM] (inactive) | –
N=C1N=C(N)c2cc3ccccc3cc21 | – | 45.8 µM (active)
CCC(C)(C)C1CCCCC1OC(C)=O (stereo not given) | 0.431% (inactive) | –
CCCCC(CC)COC(=O)c1ccccc1C(=O)O (stereo not given) | -0.0788% (inactive) | –
CCN(C(=O)N(CC)c1ccccc1)c1ccccc1 | 2.19% (inactive) | –
Cc1cc(C2CCCCC2)n(O)c(=O)c1 | 1.74% [at 42.5 µM] (inactive) | –
CCC1=C[C@@H]2CN(C1)Cc1c([nH]c3ccccc13)[C@@](C(=O)OC)(c1cc3c(cc1OC)N(C)[C@H]1[C@@](O)(C(=O)OC)[C@H](OC(C)=O)[C@]4(CC)C=CCN5CC[C@]31[C@@H]54)C2 | 0.977% [at 42.5 µM] (inactive) | –

SMILES | caspase activation | Potency
Cc1cc(O)c2ccccc2c1O | -13.1% [at 42.5 µM] (inactive) | –
CCCCCCCCCCCCCCCS(=O)(=O)Oc1ccccc1 | 0.128% [at 42.5 µM] (inactive) | –
COc1cc(-c2ccc(N=C=O)c(OC)c2)ccc1N=C=O | 1.23% [at 42.5 µM] (inactive) | –
CN(C)c1ccc(C2(c3ccc(N(C)C)cc3)OC(=O)c3cc(N(C)C)ccc32)cc1 | -0.408% (inactive) | –
O=c1[nH]sc2cc(Cl)ccc12 | 2.08% [at 42.5 µM] (inactive) | –
CCN(CC)CCCC(C)Nc1c2ccc(Cl)cc2nc2ccc(OC)cc12 (stereo not given) | – | 29.8 µM (active)
CC[C@@]1(O)C(=O)OCc2c1cc1n(c2=O)Cc2cc3c(CN(C)C)c(O)ccc3nc2-1 | – | 4.22 µM (active)
Oc1c(Cl)cc(Cl)c2cccnc12 | 5.37% [at 42.5 µM] (inactive) | –
CN(C)CCCOC1(Cc2ccccc2)CCCCCC1 | 0.356% [at 42.5 µM] (inactive) | –
C/C=C(\C)C(=O)OCc1ccccc1 | 0.436% (inactive) | –
CC(C)n1nc(-c2cc3cc(O)ccc3[nH]2)c2c(N)ncnc21 | – | 29.8 µM (active)
CNc1ccc(O)cc1 | -9.81% (inactive) | –
CN(C)c1ccc(SC#N)cc1 | 0.542% (inactive) | –
CN1CCC(Nc2ncc3ncnc(Nc4ccc(F)c(Cl)c4)c3n2)CC1 | 4.36% [at 42.5 µM] (inactive) | –
OC1(c2ccc(Cl)c(C(F)(F)F)c2)CCN(CCCC(c2ccc(F)cc2)c2ccc(F)cc2)CC1 | – | 13.3 µM (active)
c1cc(C(c2ccc(OCC3CO3)cc2)c2ccc(OCC3CO3)cc2)ccc1OCC1CO1 (stereo not given) | 10.7% (inactive) | –
CSc1ccc(/C=C2/C(C)=C(CC(=O)O)c3cc(F)ccc32)cc1 | 2.27% [at 42.5 µM] (inactive) | –
NC(=O)C1(N2CCCCC2)CCN(CCCN2c3ccccc3CCc3ccc(Cl)cc32)CC1 | – | 33.5 µM (active)
CCCCN(CCCC)C(=O)N(CCCC)CCCC | 0.5% (inactive) | –
Fc1ccc(C(c2ccc(F)cc2)N2CCN(C/C=C/c3ccccc3)CC2)cc1 | -0.783% [at 42.5 µM] (inactive) | –
